{"source": "PubChem BioAssay (NCATS)", "note": "Results filed as inconclusive are left out. Values without a mark were called inactive. Calls of active or inactive are those of the source. Calls come from the whole dose curve; as a rule, active = well fitted inhibition curve with a large enough effect; inconclusive = small, poorly fitted or top-dose-only effect; inactive = no such curve, though single readings can be large or run the other way. % is set by controls: 0 for no effect and ±100 for the full control effect; potency is the fitted concentration of half-maximal effect.", "data": [{"target": "Chromobox protein homolog 1 (Homo sapiens) (UniProt P83916)", "sequence (P83916 whole entry, looked up)": "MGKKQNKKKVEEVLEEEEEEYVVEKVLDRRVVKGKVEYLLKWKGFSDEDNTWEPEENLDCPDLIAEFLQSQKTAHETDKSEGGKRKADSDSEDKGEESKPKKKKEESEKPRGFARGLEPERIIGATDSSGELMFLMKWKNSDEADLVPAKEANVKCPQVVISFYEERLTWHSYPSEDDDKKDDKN", "test": "qHTS Validation Assay for Inhibitors of HP1-beta Chromodomain Interactions with Methylated Histone Tails (AID 488953); note: nearly all actives have a fitted effect of over 50% in size", "conditions": "HP1-beta chromodomain / methylated histone peptide binding assay; series mostly up to 114 µM; activity change, negative = inhibition: at the top concentration", "text": "As our understanding of epigenetics expands, it is becoming clear that players in this field are potential targets for drug development. This area of epigenetic therapy has established applications for the treatment of cancer and neurological diseases. We have been involved in this field for a number of years and have performed high-throughput screens to identify the first small molecule inhibitors of protein methyltransferases. These methyltransferases target multiple substrates, and thus regulate many arms of an epigenetic pathway. The methylation of different substrates often generates docking sites for effector proteins that harbor binding domains (chromo, tudor, PHD, MBT and ANK repeats).\nIt has been proposed that the binding sites generated for different proteins by these post-translational modifcations mediate downstream effects on chromatin. Consistent with this theory, di- and tri-methylation of histone H3K9 facilitates the binding of heterochromatin protein HP1. The HP1 protein harbors a chromodomain that is responsible for the methyl-dependent interaction between HP1 and lysine 9 of histone H3. HP1 was first described in flies as a heterochromatin associated protein that can regulate gene silencing. It harbors a chromodomain that binds H3K9me3. In addition, it harbors a chromoshadow domain that interacts with a large number of proteins that are involved in heterochromatin formation and gene repression. There are three highly related HP1 isoforms. All three variants are associated with pericentric heterochromatin and it is not clear whether they have specific or redundant functions. MPP8 is also involved in the repression of gene in euchromatic regions (unpublished data) and like HP1 its chromodomain binds H3K9me3. MPP8 harbors an ankyrin repeat region that is likely involved in binding and recruiting interacting proteins with transcriptional repressive function, much like the chromoshadow domain of HP1 does.\nWe hypothesize that by inhibiting specific protein-protein interactions we will be able to develop compounds that block a single arm of an epigenetic pathway. The specificity attained by blocking a single protein-protein interaction will be far greater than that attained by blocking the enzyme that regulates one of many interactions.\nLow-affinity protein-protein interactions (Kd in the single- to double-digit micromolar range) such as those discussed here have been very difficult to assay by traditional techniques such as fluorescence polarization or fluorescence resonance energy transfer. We have developed a sensitive chemiluminescence-based assay (Quinn, et al. 2009), which serves as the starting point for this project.\nThe following is a validation assay to identify lead compounds that can block methyl-dependent protein-protein interactions (specifically HP1-beta), which can be used as probes to analyze these methyl-driven interactions and perhaps even developed into targeted epigenetic therapies.\nAssay Provider: Mark T. Bedford, MD Anderson\nScreening Center PI: Austin, C.P.\nScreening Center: NIH Chemical Genomics Center [NCGC]\nTo each well, 2 uL of HP1-beta protein (final 50 nM) and 1 uL biotinylated histone peptide trimethylated at Lys9 [b-H3(1-18)K9me3] (final 50 nM) was added in 1x PBS buffer, pH 7.4, containing 0.01% Tween-20 using a nanoliter dispenser. Formation of a protein-peptide complex proceeded at room temperature for 30 min. A Kalypsys pin-tool was employed to transfer 23 nL of library compound solution in DMSO to each well. Aurintricarboxylic acid (ATA) was used as an intraplate control with a 12-point titration in duplicate. Following a 30 min incubation of the protein-peptide complex with compounds at room temperature, a mixture of 40 ug/mL each streptavidin-coated donor and nickel chelate acceptor AlphaScreen beads (final 10 ug/mL) was added in a 1 uL dispense for a final volume of 4 uL. Plates were incubated protected from the light for 30 min at room temperature. […]", "values": [{"smiles": "NC(N)=NC(=O)c1nc(Cl)c(N)nc1N", "activity change, negative = inhibition": "-0.112%"}, {"smiles": "CCn1cc(C(=O)O)c(=O)c2cc(F)c(N3CCNC(C)C3)c(F)c21", "note": "(stereo not given)", "activity change, negative = inhibition": "-1.37%"}, {"smiles": "CCC(C)N(C)C(=O)c1cc2ccccc2c(-c2ccccc2Cl)n1", "note": "(stereo not given)", "activity change, negative = inhibition": "-3.21%"}, {"smiles": "CC(C)C[C@H](NC(=O)[C@@H](O)[C@H](N)Cc1ccccc1)C(=O)O", "activity change, negative = inhibition": "-5.7%"}, {"smiles": "O=C1CCc2cc(OCCCCc3nnnn3C3CCCCC3)ccc2N1", "activity change, negative = inhibition": "-5.57%"}, {"smiles": "CC(=O)Oc1ccccc1C(=O)O", "activity change, negative = inhibition": "0.0606%"}, {"smiles": "CCN(CC)CCCC(C)Nc1ccnc2cc(Cl)ccc12", "note": "(stereo not given)", "activity change, negative = inhibition": "-5.78%"}, {"smiles": "Cc1cnc(NC(=O)C2=C(O)c3ccccc3S(=O)(=O)N2C)s1", "activity change, negative = inhibition": "3.15%"}, {"smiles": "N=c1nc(N2CCCCC2)cc(N)n1O", "activity change, negative = inhibition": "-6.04%"}, {"smiles": "O=NN(CCCl)C(=O)NCCCl", "activity change, negative = inhibition": "-9.88%"}, {"smiles": "CCCC(CCC)C(=O)O", "activity change, negative = inhibition": "-6.39%"}, {"smiles": "Cc1ccccc1C(OCCN(C)C)c1ccccc1", "note": "(stereo not given)", "activity change, negative = inhibition": "-9.44%"}, {"smiles": "Clc1cccc(Cl)c1NC1=NCCN1", "activity change, negative = inhibition": "-7.08%"}, {"smiles": "Cc1[nH]c(=O)c(C#N)cc1-c1ccc2nccn2c1", "activity change, negative = inhibition": "13%"}, {"smiles": "O=c1n(CCCN2CCN(c3cccc(Cl)c3)CC2)nc2ccccn12", "activity change, negative = inhibition": "-3.15%"}, {"smiles": "c1ccc([C@H]2CN3CCSC3=N2)cc1", "activity change, negative = inhibition": "10.2%"}, {"smiles": "O=c1[nH]cnc2[nH]ncc12", "activity change, negative = inhibition": "-0.914%"}, {"smiles": "CC(C[N+](C)(C)C)OC(N)=O", "note": "(stereo not given)", "activity change, negative = inhibition": "54.1% [at 57.1 µM]"}, {"smiles": "Cc1[nH]c(=O)c(C#N)cc1-c1ccncc1", "activity change, negative = inhibition": "-6.97%"}, {"smiles": "NNCCc1ccccc1", "activity change, negative = inhibition": "-5.31%"}, {"smiles": "Nc1ccc(S(=O)(=O)Nc2ccnn2-c2ccccc2)cc1", "activity change, negative = inhibition": "1.53%"}, {"smiles": "NS(=O)(=O)c1cc2c(cc1Cl)NC=NS2(=O)=O", "activity change, negative = inhibition": "-1.72%"}, {"smiles": "CN1CCN(CCCN2c3ccccc3Sc3ccc(C(F)(F)F)cc32)CC1", "Potency": "31.6 µM (active)"}, {"smiles": "Cc1cccc(-c2[nH]c(C(C)(C)C)nc2-c2ccc3nccnc3c2)n1", "activity change, negative = inhibition": "11.2%"}, {"smiles": "NC(=O)c1cnccn1", "activity change, negative = inhibition": "0.74%"}, {"smiles": "Cc1cn[nH]c1", "activity change, negative = inhibition": "-14.5%"}, {"smiles": "Cc1oncc1C(=O)Nc1ccc(C(F)(F)F)cc1", "activity change, negative = inhibition": "-0.609%"}, {"smiles": "CC(C)(Sc1ccc(CCN(CCCCC2CCCCC2)C(=O)NC2CCCCC2)cc1)C(=O)O", "Potency": "56.2 µM (active)"}, {"smiles": "Nc1nc2c(ncn2COCCO)c(=O)[nH]1", "activity change, negative = inhibition": "-0.654%"}, {"smiles": "C[C@]12CCC(=O)C=C1CC[C@@H]1[C@@H]2[C@@H](O)C[C@@]2(C)[C@H]1CC[C@]2(O)C(=O)CO", "activity change, negative = inhibition": "-3.51%"}, {"smiles": "NC[C@H](O)c1ccc(O)c(O)c1", "activity change, negative = inhibition": "-6.54%"}, {"smiles": "Nc1nc2ccc(OC(F)(F)F)cc2s1", "activity change, negative = inhibition": "-1.88%"}, {"smiles": "OC(CN1CCC(Cc2ccc(F)cc2)CC1)c1ccc(Cl)cc1", "note": "(stereo not given)", "activity change, negative = inhibition": "-7.16%"}, {"smiles": "OC(CCN1CCCCC1)(c1ccccc1)C1CC2C=CC1C2", "note": "(stereo not given)", "activity change, negative = inhibition": "-4.26%"}, {"smiles": "O=C(O)COCCN1CCN(C(c2ccccc2)c2ccc(Cl)cc2)CC1", "note": "(stereo not given)", "activity change, negative = inhibition": "-2.04%"}, {"smiles": "CNC[C@H](O)c1cccc(O)c1", "activity change, negative = inhibition": "5.67%"}, {"smiles": "CCCCNc1cc(C(=O)O)cc(S(N)(=O)=O)c1Oc1ccccc1", "activity change, negative = inhibition": "-5.38%"}, {"smiles": "O=C1CCC(N2C(=O)c3ccccc3C2=O)C(=O)N1", "note": "(stereo not given)", "activity change, negative = inhibition": "1.99%"}, {"smiles": "Oc1ccc(C2CNCCc3c2cc(O)c(O)c3Cl)cc1", "note": "(stereo not given)", "Potency": "0.0067 µM (active)"}, {"smiles": "CC(C)(C)NCC(O)c1ccc(O)c(CO)c1", "note": "(stereo not given)", "Potency": "inactive"}]}]}
